Screening results from PubChem.
TcdB GH inh: TcdB glycohydrolase inhibitors, primary screen, biochemical, single point, plate reader. TcdB glycohydrolase enzymatic assay. inhibition, % at 9.99 µM. AID 652162, 2013. 350,000 tested, 0.24% active. Toxin B (Clostridioides difficile), P18177; in the data active = inhibition above about 10%
Yp Topo-I inh: Yersinia pestis topoisomerase I inhibitors, primary screen, biochemical, cleavage product accumulation, plate reader, single point. activity, % at 10 µM. Y. pestis Topo-I cleavage product accumulation. AID 504884, 2011. 360,000 tested, 0.064% active; in the data active = activity above about 50%, passing the limit was not always enough; inconclusive = no clear call, values can overlap the other calls
Mtb BioA inh: M. tuberculosis BioA enzyme inhibitors, primary screen, biochemical, plate reader, single point, HTS | inhibition, % at 9.99 µM | AID 602481, 2012 | 360,000 tested, 0.096% active | purified M. tuberculosis BioA enzyme | 7,8-diaminopelargonic acid synthase BioA (Mycobacterium tuberculosis); in the data active = inhibition above about 40%; inconclusive = no clear call, values can overlap the other calls
PrP 5UTR inh: inhibition of PrP 5' UTR reporter expression | cell-based PrP 5' UTR mRNA reporter, plate reader | 340,000 tested, 0.35% active | AID 488862, 2010 | inhibition, % (no concentration beside the values); in the data active = inhibition above about 52%; note: 0 = median of the neutral control wells
PrP UTR cherry: prion 5' UTR mRNA inhibition, cherry-pick retest | cell-based prion protein 5' UTR reporter, plate reader | 1,100 tested, 48% active | AID 504592, 2011 | shares compounds with PrP 5UTR inh | inhibition, % at 2.5 µM; in the data active = inhibition above about 54%; inconclusive = no clear call, values can overlap the other calls
Starred values were filed as active, the others as inactive; ? = inconclusive; · = not tested or not shown; ! = a repeat was not active. An excerpt weighted towards active compounds, which were near 0.57% of everything screened.

SMILES	TcdB GH inh	Yp Topo-I inh	Mtb BioA inh	PrP 5UTR inh	PrP UTR cherry
C[C@@H]1CN([C@H](C)CO)C(=O)Cc2cc(NC(=O)Nc3ccc(C(F)(F)F)cc3)ccc2O[C@H]1CN(C)C(=O)Nc1ccc(F)cc1	0	·	0	·	·
Cn1ncc2c(Nc3ccc(Cl)cc3)ncnc21	3	4	3	-16	·
CCOc1ccccc1C(=O)N1CCN(c2ccc(C(F)(F)F)cn2)CC1	1	28	2	62*	8
c1cc2c(cc1C1=NNC(=NC3CC3)SC1)OCCO2	2	4	·	91*	91*
C[C@H]1CN([C@@H](C)CO)C(=O)c2cc(NS(C)(=O)=O)ccc2O[C@H]1CN(C)S(=O)(=O)c1ccc(Cl)cc1	·	·	0	·	·
O=c1oc2ccccc2cc1-c1cn2ccccc2n1	0	0	·	81*	?
CC(C)c1ccc(/C=N/Nc2ccc(C(=O)O)cc2)cc1	-1	-8	·	63*	39
COCCCNc1nc(=S)[nH]c2cc(OC)c(OC)cc12	·	0	0	-27	·
COc1ccc2c3c(n(C)c2c1)[C@@H](CO)N(S(C)(=O)=O)CC31CCN(CC2CCCC2)CC1	2	·	·	·	·
CO[C@H]1CN(C)C(=O)c2cc(NC(=O)c3ccccc3)ccc2OC[C@H](C)N(C(=O)CN(C)C)C[C@H]1C	1	·	0	·	·
O=C(C[C@@H]1CC[C@H]2[C@@H](COC[C@@H](O)CN2Cc2ccccc2F)O1)N1CCc2ccccc2C1	1	·	3	·	·
CCOc1ccccc1N(CC(=O)Nc1cccnc1)S(C)(=O)=O	·	-6	11	-20	·
C[C@@H]1CCCCO[C@@H](CN(C)C(=O)Nc2ccc3c(c2)OCO3)[C@H](C)CN([C@H](C)CO)C(=O)c2cc(NS(=O)(=O)c3cn(C)cn3)ccc2O1	0	·	-3	·	·
COc1cc(Cl)c(C)cc1NC(=O)Cn1c(NCCO)nc2ccccc21	0	-5	-1	-24	·
Cc1nc(SCC(=O)Nc2nccs2)c(C#N)c(C)c1C	-1	-4	0	71*	69*
C=CC[n+]1c(-c2ccc(C)cc2)csc1Nc1ccc(NC(C)=O)cc1	0	29	·	71*	59*
CCS(=O)(=O)Nc1ccc2c(c1)C(=O)N(C)[C@H]1CC[C@@H](CC(=O)N3CCOCC3)O[C@@H]1CO2	-1	·	0	·	·
O=C(NCCCNCc1ccccc1)c1ccccn1	-2	-1	0	62*!	-7
Nc1nc(=O)n(C2CC(O)C(CO)O2)cc1Cl (stereo unspecified)	1	·	1	·	·
CCCNC(=O)N1CCC2(CC1)CN(C(=O)Nc1ccc(F)cc1)[C@H](CO)c1[nH]c3cc(OC)ccc3c12	1	·	·	·	·
O=C(NC1CCCCC1)N1CCN(c2ccccc2)CC1	·	-5	0	67*	-36
Cc1ccc(S(=O)(=O)NCC[C@H]2CC[C@@H](NC(=O)c3cccc(F)c3)[C@H](CO)O2)cc1	0	·	10	·	·
Brc1ccc(N=Nc2ccc3ccccc3n2)cc1	-1	-11	-2	82*	80*
CC[C@@H](C)[C@H](C(CC(=O)N1CCCC1[C@@H](OC)[C@H](C)C(=O)N[C@H](Cc1ccccc1)c1nccs1)OC)N(C)C(=O)[C@H](NC(=O)[C@@H](C(C)C)N(C)C)C(C)C (stereo partly specified)	2	23	·	56*	92*
CC(=O)OC1CC(OC2C(O)CC(OC3C(O)CC(OC4CCC5(C)C(CCC6C5CC(O)C5(C)C(C7=CC(=O)OC7)CCC65O)C4)OC3C)OC2C)OC(C)C1OC1OC(CO)C(O)C(O)C1O (stereo unspecified)	2	4	0	90*	90*
SMILES	TcdB GH inh	Yp Topo-I inh	Mtb BioA inh	PrP 5UTR inh	PrP UTR cherry
CC(Sc1cnc2ccccc2n1)C(=O)O (stereo unspecified)	·	1	0	-7	·
CCOC(=O)C1=CN(Cc2cccc(I)c2)S(=O)(=O)N(C)C1C (stereo unspecified)	0	29	0	90*	-11
C=CCn1c(SCc2c(C)noc2C)nc2ccccc2c1=O	·	11	5	67*	82*
Cc1nc(N)nc(N)c1-c1ccc(Cl)c(Cl)c1	0	-2	·	58*	9
COC(=O)c1ccc(CN2C(=O)NC(CC(C)C)C2=O)cc1 (stereo unspecified)	0	-2	4	81*	-1
CC(=O)c1c(C)[nH]c(C(=O)COC(=O)CCCOc2ccccc2)c1C	1	-1	·	58*	?
CN1CCN(c2ccc([N+](=O)[O-])c3no[n+]([O-])c23)CC1	1	-8	-33	79*	86*
Cc1noc(C)c1NC(=O)Nc1ccc2c(c1)C(=O)N([C@H](C)CO)C[C@H](C)[C@@H](CN(C)C(=O)Nc1ccc(F)cc1)O2	0	·	0	·	·
